Assay results reported in the supplement of paper PMC6607015.
Structures can show the parent of a compound that is named as a salt.

How the values were obtained:
Conditions in all cases: compound concentration in added solution (µM; 5 µl added to 20 µl cells): 10; 18 h
[1] = system: A431; test: LBPA endosome anti-LBPA integrated intensity (sum per cell), Z-score; higher = more LBPA staining
In short: (§1)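 The data are Z-scores, normalised in AcuityXpress, of integrated LBPA or filipin intensity in each cell, either whole-cell or restricted to LBPA endosomes. HeLa MZ or A431 cells, 3,500 per well in 20 µl, were seeded onto 5 µl of 10 µM compound solution in duplicate 384-well plates and incubated 18 h. Fixed cells were stained and imaged, with intensities extracted by MetaXpress segmentation.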

[2] = system: HeLa MZ; test: as above
In short: as §1

[3] = system: A431; test: whole-cell filipin (free cholesterol) integrated intensity, Z-score; higher = more cholesterol staining
In short: as §1

[4] = system: HeLa MZ; test: as above
In short: as §1

[5] = system: A431; test: filipin (cholesterol) integrated intensity within LBPA endosomes, Z-score; higher = more cholesterol in LBPA endosomes
In short: as §1

[6] = system: HeLa MZ; test: as above
In short: as §1

SMILES	LBPA endosome anti-LBPA integrated intensity (z-score) [1]	LBPA endosome anti-LBPA integrated intensity (z-score) [2]	whole-cell filipin (z-score) [3]	whole-cell filipin (z-score) [4]	filipin (z-score) [5]	filipin (z-score) [6]
CN(C)CCCC1(c2ccc(F)cc2)OCc2cc(C#N)ccc21 (configuration not stated) [Citalopram Hydrobromide]	-0.329	1.58	0.204	0.212	-0.352	0.534
CN1CCN(C2=Nc3cc(Cl)ccc3Nc3ccccc32)CC1 [Clozapine]	1.19	2.46	0.629	-0.114	0.781	1.4
COc1c(N2CCNC(C)C2)c(F)cc2c(=O)c(C(=O)O)cn(C3CC3)c12 (configuration not stated) [Gatifloxacin]	-0.517	0.0619	-0.124	0.333	-0.446	0.0101
Cc1noc(NS(=O)(=O)c2ccc(N)cc2)c1C [Sulfisoxazole]	-0.641	-0.742	-0.79	-0.499	-0.574	-0.486
CN(C)CCC=C1c2ccccc2C=Cc2ccccc21 [Cyclobenzaprine hydrochloride]	2.59	2.51	1.71	0.233	2.57	2.22
Clc1ccc2nsnc2c1NC1=NCCN1 [Tizanidine HCl]	-0.331	0.552	-0.333	-0.51	-0.548	-0.219
C[C@H](CCC(=O)O)[C@H]1CC[C@H]2[C@@H]3C(=O)C[C@@H]4CC(=O)CC[C@]4(C)[C@H]3CC(=O)[C@]12C [Dehydrocholic acid]	-0.567	-0.186	-0.785	-0.553	-0.549	-0.532
O=C(O)CCCC[C@@H]1SC[C@@H]2NC(=O)N[C@@H]21 [Biotin]	-0.478	-0.782	-0.69	-0.491	-0.471	-0.52
c1cnc(N2CCN(Cc3ccc4c(c3)OCO4)CC2)nc1 [Piribedil hydrochloride]	0.161	1.95	0.544	1.93	-0.00283	1.55
C[C@]12C=CC(=O)C=C1CC[C@@H]1[C@@H]2[C@@H](O)C[C@@]2(C)[C@H]1CC[C@]2(O)C(=O)CO [Prednisolone]	-0.285	-0.493	-0.674	-0.403	-0.432	-0.544
C#C[C@]1(OC(C)=O)CC[C@H]2[C@@H]3CCC4=CC(=NO)CC[C@@H]4[C@H]3CC[C@@]21CC (mixture of isomers) [Norgestimate]	-0.26	1.65	0.197	0.173	-0.31	0.087
Cc1cn([C@H]2C[C@H](N=[N+]=[N-])[C@@H](CO)O2)c(=O)[nH]c1=O [Zidovudine, AZT]	-0.815	-0.853	-0.904	0.114	-0.643	-0.555
NS(=O)(=O)c1cc2c(cc1C(F)(F)F)NCNS2(=O)=O [Hydroflumethiazide]	-0.486	-0.967	-0.738	-0.664	-0.455	-0.522
C[C@H](CCC(=O)O)[C@H]1CC[C@H]2[C@@H]3CC[C@@H]4C[C@H](O)CC[C@]4(C)[C@H]3CC[C@]12C [Lithocholic acid]	-0.507	-0.5	-0.232	0.929	-0.446	-0.289
Cc1ccc(S(=O)(=O)NC(=O)NN2CCCCCC2)cc1 [Tolazamide]	-0.639	-1.11	-0.852	-0.547	-0.571	-0.672
C#Cc1cccc(Nc2ncnc3cc(OCCOC)c(OCCOC)cc23)c1 [Erlotinib]	1.24	2.03	-0.02	0.532	0.124	0.831
CC1(C)[C@@H](OC(=O)CCC(=O)O)CC[C@]2(C)[C@H]3C(=O)C=C4[C@@H]5C[C@@](C)(C(=O)O)CC[C@]5(C)CC[C@@]4(C)[C@]3(C)CC[C@@H]12 [Carbenoxolone disodium salt]	-0.362	0.399	-0.0877	0.214	-0.408	-0.356
CC(C)NC[C@@H](O)COc1cccc2ccccc12 [(R)-Propranolol hydrochloride]	0.16	1.45	0.468	-0.0727	0.133	0.265
CCN1CCN(C(=O)N[C@@H](C(=O)N[C@@H]2C(=O)N3[C@@H]2SC(C)(C)[C@@H]3C(=O)O)c2ccccc2)C(=O)C1=O [Piperacillin sodium salt]	-0.232	-0.383	-0.0934	-0.425	-0.285	-0.478
CC(=O)Oc1cccc2c1C(=O)c1c(OC(C)=O)cc(C(=O)O)cc1C2=O [Diacerein]	-0.503	-0.299	-0.484	0.525	-0.459	-0.327
O=C(O)c1cc(=O)c2c(OCC(O)COc3cccc4oc(C(=O)O)cc(=O)c34)cccc2o1 [Cromolyn disodium salt]	-0.474	-0.0857	-0.438	-0.156	-0.425	-0.474

SMILES	LBPA endosome anti-LBPA integrated intensity (z-score) [1]	LBPA endosome anti-LBPA integrated intensity (z-score) [2]	whole-cell filipin (z-score) [3]	whole-cell filipin (z-score) [4]	filipin (z-score) [5]	filipin (z-score) [6]
COc1ccc(NS(=O)(=O)c2ccc(N)cc2)nn1 [Sulfamethoxypyridazine]	-0.55	-1.31	-0.449	-0.237	-0.455	-0.522
CC[N+](C)(C)Cc1ccccc1Br [Bretylium tosylate]	-0.568	-0.254	-0.37	-0.522	-0.5	-0.561
O=C(Nc1ccccc1)OCC(CN1CCCCC1)OC(=O)Nc1ccccc1 (configuration not stated) [Diperodon hydrochloride]	1.44	2.96	0.922	-0.386	1.23	1.1
C[C@H]1O[C@H](O[C@H]2[C@H](O)[C@@H](O)[C@@H](O[C@H]3[C@H](O)[C@@H](O)C(O)O[C@@H]3CO)O[C@@H]2CO)[C@H](O)[C@@H](O)[C@@H]1N[C@H]1C=C(CO)[C@@H](O)[C@H](O)[C@H]1O (some centres not stated) [Acarbose]	-0.482	-0.645	-0.828	-0.123	-0.508	-0.442
CNCC[C@@H](Oc1ccccc1C)c1ccccc1 [Tomoxetine hydrochloride]	-0.073	-0.709	0.0322	-0.417	-0.072	-0.0592
OC(CCN1CCCCC1)(c1ccccc1)C1CC2C=CC1C2 (configuration not stated) [Biperiden hydrochloride]	1.21	1.45	-0.251	-0.585	0.329	0.363
c1ccc2c(c1)CCCC2C1=NCCN1 (configuration not stated) [Tetrahydrozoline hydrochloride]	-0.429	1.07	-0.35	0.315	-0.366	0.0856
CCCC(=O)Nc1ccc(OCC(O)CNC(C)C)c(C(C)=O)c1 (configuration not stated) [Acebutolol hydrochloride]	-0.335	-0.6	-0.712	-0.665	-0.476	-0.408
Cc1nc2ccccn2c(=O)c1CCN1CCC(C(=O)c2ccc(F)cc2)CC1 [Pirenperone]	1.82	2.56	1.36	1.21	1.54	2.01
CCN(CC)C(=O)N1CCN(C)CC1 [Diethylcarbamazine citrate]	-0.522	-0.824	-0.731	-0.758	-0.529	-0.553
COc1c(N2C[C@@H]3CCCN[C@@H]3C2)c(F)cc2c(=O)c(C(=O)O)cn(C3CC3)c12 [Moxifloxacin]	-0.595	-1.37	-0.138	-0.0544	-0.469	-0.207
CN(C)[C@@H]1C(O)=C(C(N)=O)C(=O)[C@@]2(O)C(O)=C3C(=O)c4c(O)ccc(Cl)c4[C@@](C)(O)[C@H]3C[C@@H]12 [Chlortetracycline hydrochloride]	-0.612	-0.752	-1.07	-1.11	-0.66	-0.819
CCCOc1ccccc1-c1nc2[nH]nnc2c(=O)[nH]1 [Zaprinast]	-0.577	-0.755	-0.471	0.00218	-0.519	-0.401
NNCCc1ccccc1 [Phenelzine sulfate]	-0.403	-0.966	-0.414	-0.115	-0.439	-0.425
CCCC(C(=O)OCCN(CC)CC)(c1ccccc1)c1ccccc1 [Proadifen hydrochloride]	2.78	2.82	2.1	-0.192	2.21	1.12
CCCCCCC[N+](CC)(CC)CCCCc1ccc(Cl)cc1 [Clofilium tosylate]	-0.496	-0.791	-0.98	-1.56	-0.614	-0.77
CC(=O)N[C@@H](CS)C(=O)O [Acetylcysteine]	-0.477	-0.307	-0.0556	-0.751	-0.4	-0.456
CC(=O)N(CC(O)CN(C(C)=O)c1c(I)c(C(=O)NCC(O)CO)c(I)c(C(=O)NCC(O)CO)c1I)c1c(I)c(C(=O)NCC(O)CO)c(I)c(C(=O)NCC(O)CO)c1I (configuration not stated) [Iodixanol]	-0.538	-0.533	-0.268	-0.245	-0.464	-0.482
CCOC(=O)Nc1ccc2c(c1)N(C(=O)CCN1CCOCC1)c1ccccc1S2 [Moricizine hydrochloride]	-0.59	0.328	-0.0401	0.0759	-0.436	0.233
CC(C)(C)NC[C@H](O)COc1nsnc1N1CCOCC1 [Timolol maleate salt]	-0.399	-0.336	-0.605	-0.359	-0.435	-0.395
COc1ccc2c(c1)C(=O)N(CCc1ccc(S(=O)(=O)NC(=O)NC3CCCCC3)cc1)C(=O)C2(C)C [Gliquidone]	-0.483	0.216	-0.152	-0.511	-0.531	-0.598
